Laboratory results from PubChem BioAssay (EPA / NIEHS).
“And” between values parts separate entries of the source, which are not always exact repeats. Equal entries are not always repeated. More than one record can exist for a structure, and the calls need not agree. The source made the active and inactive calls. Rule for the calls: active = hit-call score of the fitted dose curve at least 0.9, where 1 is the maximum; inactive = score below 0.9.

What was measured:
[1] = IUF_NPC1b_proliferation_BrdU_72hr: Leibniz Research Institute for Environmental Medicine (IUF) 72-hour Neural Progenitor Cell Bromodeoxyuridine (BrdU) Proliferation Assay (NPC1b) (AID 2284207)
In short: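 hNPC spheres (primary, GW 16-19 fetal cortex), single sphere/well, EGF+FGF medium; 72 h compound, no renewal; BrdU pulse last 16 h; luminescent ELISA; activity vs DMSO baseline; growth-factor withdrawal as positive control.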

[2] = IUF_NPC1a_proliferation_area_72hr: Leibniz Research Institute for Environmental Medicine (IUF) 72-hour Neural Progenitor Cell Proliferation Area Assay (NPC1a) (AID 2284208)
In short: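 Single 0.25–0.35 mm human fetal neural progenitor spheres in proliferation medium with EGF and FGF, exposed 72 h from plating without renewal at 37C, pH 7.2-7.6. Sphere area growth measured by automated phase-contrast imaging, relative to DMSO.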

[3] = IUF_NPC1_viability_72hr: Viability Assessment at 72 hours in the Leibniz Research Institute for Environmental Medicine (IUF) Neural Progenitor Cell Proliferation Assay (NPC1) (AID 2284209)
In short: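 hNPC spheres, 1/well, EGF+FGF medium, 37C/5% CO2; dosed day 0, 72 h, no re-dosing. Resazurin reduction (alamar blue) fluorescence; DMSO = negative control/baseline; growth-factor-free wells as positive control.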

[4] = CCTE_Mundy_HCI_Cortical_Synap_Neur_Matur_NeuriteSpotCountPerNeuriteLength: CCTE's Synaptogenesis and Neurite Maturation Assay in rat cortical cells for Neurite Spot Count per Neurite Length, Mundy Lab (AID 2284210)
In short: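 Rat primary cortical cultures, glia arrested with AraC at DIV 5, were dosed with media change at DIV 7 and fixed at DIV 12. Synaptophysin puncta per MAP2-labelled neurite length were quantified by high-content imaging versus DMSO.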

[5] = CCTE_Mundy_HCI_Cortical_Synap_Neur_Matur_BPCount: CCTE's Synaptogenesis and Neurite Maturation Assay in rat cortical cells for Branch Point Count, Mundy Lab (AID 2284211)
In short: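 Rat primary cortical cultures, AraC added DIV 5; chemicals dosed DIV 7 through DIV 12. Fixed cells stained for MAP2, synaptophysin and Hoechst; neurite branch points counted by automated high-content imaging, fitted relative to DMSO.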

[6] = CCTE_Mundy_HCI_Cortical_NOG_NeuriteCount: CCTE's Neurite Outgrowth Assay in rat cortical cells for Neurite Count, Mundy Lab (AID 2284212);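 note: cells fixed about two days after chemical exposure began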
In short: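 Neurite number per cell from high-content imaging of betaIII-tubulin immunostaining, with Hoechst nuclear counterstain.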

[7] = CCTE_Mundy_HCI_Cortical_NOG_NeuriteLength: CCTE's Neurite Outgrowth Assay in rat cortical cells for Neurite Length, Mundy Lab (AID 2284213);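 for AC50: neurites imaged about 48 to 50 h after chemical exposure began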
In short: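 Neurite length was read by high-content imaging of βIII-tubulin-labelled neurites in rat primary cortical cultures. Activity was fitted relative to DMSO.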

[8] = CCTE_Mundy_HCI_Cortical_Synap_Neur_Matur_NeuriteLength: CCTE's Synaptogenesis and Neurite Maturation Assay in rat cortical cells for Neurite Length, Mundy Lab (AID 2284214)
In short: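 Rat cortical neurons, AraC at DIV 5; compound + media change DIV 7, end DIV 12 (288.33 h). Fix, MAP2/synaptophysin/Hoechst immunostain, automated HCI of neurite length vs DMSO.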

[9] = CCTE_Mundy_HCI_Cortical_Synap_Neur_Matur_NeuriteSpotCountPerNeuron: CCTE's Synaptogenesis and Neurite Maturation Assay in rat cortical cells for Neurite Spot Count per Neuron Count, Mundy Lab (AID 2284215)
In short: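 Rat primary cortical cultures given AraC at DIV 5, dosed from DIV 7 to DIV 12 with media change. Fixed, stained for MAP2, synaptophysin and Hoechst; neurite-associated synaptophysin puncta per neuron quantified by high-content imaging versus DMSO.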

[10] = UKN4_HCS_LUHMES_neurite_outgrowth: University of Konstanz (UKN) Leist Lab Neurite Outgrowth Assay in human LUHMES cells (UKN4) (AID 2284206); conditions: actives raise or lower the signal
In short: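 Day 0 switch to differentiation medium; day 2 replate (30000 cells/well) without cAMP and GDNF; compounds added 30 min–2 h later. At 23.5 h, 30 min calcein-AM/H-33342 live stain, then imaging.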

Measured: AC50

C=CC1(C)OC(=O)N(c2cc(Cl)cc(Cl)c2)C1=O (configuration not stated)
not listed: [10]
inactive: all other assays above

CCOC(=O)CC(SP(=S)(OC)OC)C(=O)OCC (configuration not stated)
inactive: [1] | [2] | [3] | [4] | [5] | [8] | [9]
active: [5] 50 µM | [7] 77.6 µM and 15 µM | [8] 61.9 µM | [9] 50 µM

CN(C)C(=S)SSC(=S)N(C)C
active: [1] 50.1 µM | [2] 67.2 µM | [3] 74.6 µM | [4] 0.0765 µM | [5] 0.0767 µM | [6] 0.0733 µM | [7] 0.0588 µM | [8] 0.0549 µM | [9] 0.0745 µM

N#Cc1nn(-c2c(Cl)cc(C(F)(F)F)cc2Cl)c(N)c1S(=O)C(F)(F)F (configuration not stated)
active: [10] 16.1 µM | [4] 15 µM | [9] 3.22 µM
inactive: all other assays above

Cc1ccc(-c2c(Cl)nc(C#N)n2S(=O)(=O)N(C)C)cc1
active: [1] 74.2 µM | [2] 74.1 µM | [3] 83 µM | [4] 73.3 µM | [5] 71.1 µM | [6] 72.9 µM | [7] 85.3 µM | [8] 85.7 µM | [9] 70.3 µM

CCCCOC(=O)c1ccccc1C(=O)OCCCC
active: [4] 84.1 µM | [5] 50 µM | [8] 64.7 µM | [9] 50 µM
not listed: [10]
inactive: all other assays above

CCOc1cc(Oc2ccc(C(F)(F)F)cc2Cl)ccc1[N+](=O)[O-]
active: [4] 14.3 µM | [5] 14.8 µM | [7] 50 µM | [8] 16.1 µM | [9] 11.6 µM
inactive: [1] | [2] | [3]

COC(=O)N(OC)c1ccccc1COc1ccn(-c2ccc(Cl)cc2)n1
active: [1] 4.1 µM | [2] 1.44 µM | [3] 7.52 µM | [4] 0.0823 µM | [5] 0.0563 µM | [6] 0.141 µM | [7] 0.153 µM | [8] 0.0838 µM | [9] 0.0537 µM

CCCCC(CC)COC(=O)c1ccccc1C(=O)OCC(CC)CCCC (configuration not stated)
active: [4] 8.06 µM and 7.58 µM | [5] 3.03 µM | [7] 8.99 µM and 15 µM | [8] 3.85 µM and 4.26 µM | [9] 5.47 µM and 3.59 µM
inactive: [1] | [2] | [3]

C=CCC1=C(C)C(OC(=O)C2C(C=C(C)C)C2(C)C)CC1=O (configuration not stated)
active: [10] 9.08 µM
not listed: [1] | [2] | [3]
inactive: all other assays above

C=CCC1=C(C)[C@@H](OC(=O)[C@@H]2[C@@H](C=C(C)C)C2(C)C)CC1=O
active: [4] 20.5 µM | [5] 26.6 µM | [8] 23.9 µM | [9] 22.1 µM
inactive: [6] | [7]

CC(C)(C)c1ccc(CSc2cnn(C(C)(C)C)c(=O)c2Cl)cc1
active: [1] 0.0138 µM | [2] 0.0126 µM | [4] 0.000994 µM | [5] 0.000559 µM | [6] 0.00768 µM | [7] 0.00479 µM | [8] 0.000626 µM | [9] 0.000469 µM
inactive: [3]

COP(=S)(OC)Oc1nc(Cl)c(Cl)cc1Cl
inactive: [1] | [2] | [3]
active: [5] 24.8 µM | [6] 25.9 µM | [7] 23.1 µM | [8] 25.9 µM | [9] 20.7 µM

COP(N)(=O)SC (configuration not stated)
active: [5] 0.0258 µM
inactive: [1] | [2] | [3] | [4] | [5] | [6] | [7] | [8] | [9]

CCCCNC(=O)n1c(NC(=O)OC)nc2ccccc21
inactive: [4] | [6] | [9]
active: [10] 7.73 µM | [5] 15 µM | [7] 11.1 µM | [8] 15 µM

CNC(=O)ON=CC(C)(C)SC
not listed: [10]
inactive: all other assays above

CO/C=C(/C(=O)OC)c1ccccc1Oc1cc(Oc2ccccc2C#N)ncn1
inactive: [1] | [3]
active: [2] 60.2 µM | [4] 5.11 µM | [5] 3.25 µM | [6] 2.73 µM | [7] 2.58 µM | [8] 3.56 µM | [9] 2.75 µM
